Several values for one entry are separate records, joined by “and”; a condition that tells them apart may be missing. Equal values may be shown once. Hit rate of the full screen: of about 350,000 compounds, about 180 (0.051%) were called active. This is one part of a sample in which actives are shown more often than they occur.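 How the source made its calls: active means mean replicate inhibition above about 25%, with every replicate also reaching it (limit read from the data, passing the limit was not always enough); inconclusive means only one of those two criteria met; inactive means neither criterion met.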

The values that follow come from PubChem BioAssay AID651711 (Broad Institute, 2012).

The target of the assay is Protein disulfide-isomerase A6 (Homo sapiens) (UniProt Q15084). As to the kind of experiment: inhibitors of ERp5-driven insulin aggregation, primary screen, biochemical, turbidity, absorbance 650 nm, single point (AID 651711). Particulars: 90 min, at 9.99 µM, hits give high values.
Chain of Protein disulfide-isomerase A6 (Homo sapiens) (Q15084 whole entry, looked up): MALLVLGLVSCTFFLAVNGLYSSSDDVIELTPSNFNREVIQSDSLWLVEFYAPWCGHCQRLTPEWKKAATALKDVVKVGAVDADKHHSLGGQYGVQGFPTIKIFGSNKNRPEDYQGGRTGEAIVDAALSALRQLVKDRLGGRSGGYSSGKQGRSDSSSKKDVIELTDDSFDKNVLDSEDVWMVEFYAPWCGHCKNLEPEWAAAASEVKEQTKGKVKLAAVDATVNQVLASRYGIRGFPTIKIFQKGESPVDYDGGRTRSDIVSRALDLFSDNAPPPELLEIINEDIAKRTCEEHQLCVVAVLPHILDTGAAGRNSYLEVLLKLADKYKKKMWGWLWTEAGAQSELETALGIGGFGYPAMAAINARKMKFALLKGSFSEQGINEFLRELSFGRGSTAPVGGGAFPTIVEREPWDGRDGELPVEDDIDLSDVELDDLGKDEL
The term inhibition denotes the drop in the measured response relative to a control, in per cent. Regarding `CCS(=O)(=O)N1[C@H](CO)[C@@H](c2ccc(C#CC(C)C)cc2)[C@@H]1C#N`, the inhibition is 0.717% (inactive).
As to `C[C@@H]1CN([C@@H](C)CO)C(=O)Cc2cc(NC(=O)Nc3cccc4ccccc34)ccc2O[C@H]1CN(C)S(=O)(=O)c1ccc(Cl)cc1`, the inhibition was -3.03% (inactive).
Next, `C[C@H](CO)N1C[C@H](C)[C@@H](CN(C)C(=O)Cc2ccncc2)Oc2ncc(C3=CCCCC3)cc2C1=O`: 4.38% (inactive); `CO[C@H]1CN(C)C(=O)c2ccc(NC(=O)C3CCC3)cc2OC[C@@H](C)N(Cc2ccccn2)C[C@H]1C`: -2.1% (inactive); `O=C(c1cccc(F)c1)N1CC[C@@H]2[C@@H](CO)Nc3ccc(C#Cc4cccc(F)c4)cc3[C@@H]21`: -3.07% (inactive).
Then `CCCN1C[C@H](C)[C@@H](OC)CN(C)C(=O)c2ccc(NC(=O)C3CCOCC3)cc2OC[C@@H]1C`, with 0.943% (inactive); and `COc1ccc(CN(C)C[C@H]2Oc3c(NC(=O)C4CCCCC4)cccc3C(=O)N([C@@H](C)CO)C[C@H]2C)cc1`, with 4.09% (inactive).
Next, `C[C@H](CO)N1C[C@H](C)[C@H](CN(C)Cc2ccc(C(=O)O)cc2)OCc2cn(nn2)CCCC1=O`: -4.21% (inactive).
In the case of `C[C@@H]1CCCCO[C@H](CN(C)Cc2ccc(Cl)c(Cl)c2)[C@@H](C)CN([C@H](C)CO)C(=O)c2cc(NS(=O)(=O)c3cn(C)cn3)ccc2O1`, the inhibition is 1.36% (inactive).
Take `CC(C)NC(=O)N1[C@H](C#N)[C@H](c2ccc(C#CC3CCCCC3)cc2)[C@H]1CO`: the inhibition was -0.752% (inactive).
With `C[C@@H]1CN([C@H](C)CO)C(=O)c2cc(C#CCC3CCCC3)cnc2O[C@H]1CN(C)C(=O)c1cnccn1`, the inhibition was -0.111% (inactive).
`COc1ccc2c3c(n(C)c2c1)[C@H](CO)N(Cc1ccc(F)cc1)CC31CCN(C)CC1`: the inhibition was -1.69% (inactive).
Then `C[C@@H]1CN([C@H](C)CO)C(=O)Cc2cc(NC(=O)Nc3ccccc3)ccc2O[C@@H]1CN(C)Cc1ccc(C(F)(F)F)cc1`, with 1.88% (inactive).
Next, `C[C@H]1CN([C@@H](C)CO)C(=O)c2cccc(NC(=O)Nc3ccc(F)cc3)c2O[C@@H]1CN(C)C(=O)Nc1ccc2c(c1)OCO2`: 4.97% (inactive); `C/C=C/c1ccc([C@H]2[C@@H](CO)N(C(=O)NCCC)[C@H]2CN(C)C(C)=O)cc1`: 5.18% (inactive); `COc1ccc(NC(=O)Nc2cccc3c2O[C@@H](CN(C)C(=O)NC(C)C)[C@H](C)CN([C@H](C)CO)C3=O)cc1`: 1.64% (inactive).
Consider `Cc1ccccc1S(=O)(=O)N[C@@H]1CC[C@H](CCn2cc(-c3ccc(F)cc3)nn2)O[C@@H]1CO`, for which the inhibition was 0.302% (inactive).
As for `COc1ccc2c3c([nH]c2c1)[C@H](CO)N(Cc1ccccc1Cl)CC31CN(C(=O)C2CC2)C1`, the inhibition is 32% (active).
Then `C[C@@H](NC(=O)C[C@@H]1C=C[C@@H](NC(=O)CN2CCOCC2)[C@H](CO)O1)c1ccccc1`, with 10.6% (inactive); and `CCCNC(=O)N(C)C[C@H]1Oc2cc(C#C[C@@H](C)O)ccc2S(=O)(=O)N([C@H](C)CO)C[C@H]1C`, with -12.1% (inactive).
Next, `COc1ccccc1C#Cc1cnc2c(c1)C(=O)N([C@@H](C)CO)C[C@@H](C)[C@@H](CN(C)C(=O)CN(C)C)O2`: -1.98% (inactive).
Next, `O=C(C[C@H]1CC[C@H]2[C@@H](COC[C@@H](O)CN2CC2CCCC2)O1)NCC1CC1`: 5.23% (inactive); `COCC(=O)N[C@@H]1C=C[C@@H](CC(=O)N2CCCCC2)O[C@@H]1CO`: -2.02% (inactive).
In the case of `Cc1noc(C)c1S(=O)(=O)N(C)C[C@H]1Oc2ccc(NS(=O)(=O)c3cccs3)cc2C(=O)N([C@H](C)CO)C[C@H]1C`, the inhibition was -0.984% (inactive).
As for `C[C@@H]1CN([C@@H](C)CO)C(=O)Cc2cc(NC(=O)Nc3cccc4ccccc34)ccc2O[C@@H]1CN(C)CC1CCCCC1`, the inhibition is 3.82% (inactive).
Take `CO[C@@H]1CC[C@@H]2CCOc3c(C#N)cccc3C(=O)N(C)C[C@@H](OC)[C@@H](C)C(=O)N(C)C[C@H]1O2`: the inhibition is 0.649% (inactive).
Then `COc1ccc2c3c(n(C)c2c1)[C@@H](CO)N(CC1CC1)CC31CCN(C(=O)c2ccc3c(c2)OCO3)CC1`, with -0.398% (inactive).
As for `CCCNC(=O)N1C[C@H](C)[C@@H](OC)CN(C)C(=O)c2ccc(NC(=O)CC)cc2OC[C@@H]1C`, the inhibition was 7.86% (inactive).
Take `O=C(NCC[C@H]1CC[C@@H](NC(=O)C2CCCC2)[C@@H](CO)O1)c1cc(Cl)cc(Cl)c1`: the inhibition is -0.154% (inactive).
Then `COc1ccc2c3c([nH]c2c1)[C@@H](CO)N(Cc1ccccc1F)CC31CN(C(=O)C2CC2)C1`, with 5.63% (inactive).
Next, `Cc1cccc(-c2ccc([C@@H]3[C@H](CO)N4CCCCN(Cc5ccncc5)C[C@@H]34)cc2)c1`: 10.1% (inactive); `O=C(C[C@H]1C=C[C@H](NC(=O)Nc2ccc(C(F)(F)F)cc2)[C@@H](CO)O1)NCCN1CCCC1`: 18.1% (inactive); `CO[C@@H]1CN(C)C(=O)c2cc(NC(=O)c3ccccc3F)ccc2OC[C@H](C)N(C(C)=O)C[C@@H]1C`: 3.35% (inactive).
Turning to `COc1ccc2c3c(n(C)c2c1)[C@@H](CO)N(C(=O)c1ccc(F)cc1)CC31CN(C(=O)c2ccc(F)cc2)C1`, the inhibition was 1.03% (inactive).
Consider `CCCNC(=O)N1[C@@H]2CNC[C@H]1C2c1ccc(-c2cccc(C)c2)cc1` (some centres undefined), for which the inhibition was 2.37% (inactive) and -1.56% (inactive).
On to `CCOC(=O)c1c(C)[nH]c(C(=O)OCC(=O)c2ccc(OC)cc2OC)c1C`, for which the inhibition is -4.48% (inactive).
As to `Cc1ccc(S(=O)(=O)N(C)C[C@@H]2Oc3ccc(N(C)C)cc3C(=O)N([C@@H](C)CO)C[C@H]2C)cc1`, the inhibition was -2.31% (inactive).
Consider `CNC(=O)C[C@@H]1CC[C@@H]2[C@@H](COc3ccc(NC(=O)Nc4ccccc4OC)cc3C(=O)N2C)O1`, for which the inhibition is 5.92% (inactive).
Then `COc1ccc(CCN2C(=O)[C@@]3(Cc4ccccc42)c2ccccc2C(=O)N(Cc2ccccc2C(F)(F)F)[C@H]3c2ccc(CO)cc2)cc1`, with 4.71% (inactive); and `O=C(C[C@H]1C=C[C@@H](NC(=O)c2ccc(F)cc2)[C@@H](CO)O1)NCCc1ccncc1`, with -1.66% (inactive); and `C[C@@H]1CN([C@@H](C)CO)C(=O)Cc2cc(NS(=O)(=O)c3cccs3)ccc2O[C@H]1CN(C)S(=O)(=O)c1ccc(F)cc1`, with 18.7% (inactive).
Then `COCC#Cc1ccc([C@H]2[C@H](CO)N3C(=O)CN(C(=O)Nc4ccccc4F)C[C@@H]23)cc1`, with 3.85% (inactive).
Consider `C[C@@H]1CN([C@@H](C)CO)S(=O)(=O)c2ccc(C#CC(C)(C)O)cc2O[C@H]1CN(C)C(=O)CN(C)C`, for which the inhibition was -0.244% (inactive).
In the case of `COc1cccc(C(=O)OCC(=O)c2[nH]c(C)c(C(C)=O)c2C)c1`, the inhibition was 27.2% (active).
Next, `O=C1[C@@H](c2ccccc2)[C@@H](c2ccccc2)N1c1ccccc1`: 3.47% (inactive).
Next, `N#C[C@@H]1[C@H](c2ccccc2-c2ccc(F)cc2)[C@@H](CO)N1c1ncc(-c2ccccc2)s1`: 3.09% (inactive); `COCCNC(=O)c1ccccc1NS(=O)(=O)c1ccc(C)c([N+](=O)[O-])c1`: 32.3% (active).
Next, `CCC(=O)N(C)C[C@@H]1Oc2cc(-c3ccc(OC)cc3)ccc2S(=O)(=O)N([C@@H](C)CO)C[C@H]1C`: 0.0355% (inactive); `COc1ccc2c3c(n(C)c2c1)[C@@H](CO)N(CC1CC1)CC31CN(C(=O)c2cccc(F)c2)C1`: -2.91% (inactive).
On to `COc1ccc(S(=O)(=O)N2CC[C@@H]3[C@H](CO)Nc4ccc(C#Cc5cccc(OC)c5)cc4[C@@H]32)cc1`, for which the inhibition was 4.05% (inactive).
Next, `C[C@H](CO)N1C[C@H](C)[C@H](CN(C)C)Oc2cc(C#Cc3ccccc3F)ccc2S1(=O)=O`: 11.3% (inactive); `Cc1ccc(S(=O)(=O)N(C)C[C@@H]2OCc3ccccc3-c3c(n(C)c4ccccc34)C(=O)N([C@@H](C)CO)C[C@@H]2C)cc1`: 3.4% (inactive).
As for `C[C@H]1CN([C@@H](C)CO)C(=O)c2cccc(NC(=O)c3cnccn3)c2O[C@H]1CN(C)C(=O)Nc1ccccc1`, the inhibition is 2.81% (inactive).
With `CCC(=O)N1CC(=O)N2[C@H](CO)[C@@H](c3ccc(-c4ccc(C(=O)N(C)C)cc4)cc3)[C@@H]2C1`, the inhibition is -1.19% (inactive).
Then `CCNC(=O)C[C@@H]1CC[C@@H]2[C@@H](COc3ccc(NC(C)=O)cc3C(=O)N2C)O1`, with -7.17% (inactive); and `C[C@@H]1CN([C@@H](C)CO)C(=O)Cc2cc(NC(=O)CCN3CCOCC3)ccc2O[C@@H]1CN(C)C(=O)Nc1cccc2ccccc12`, with 7.67% (inactive).
`C[C@H]1CN([C@@H](C)CO)C(=O)c2cc(Br)cnc2O[C@@H]1CN(C)C(=O)c1ccccc1`: the inhibition was -13% (inactive).
Then `Cc1ccc(S(=O)(=O)NCC[C@@H]2CC[C@H](NC(=O)CC3CC3)[C@H](CO)O2)cc1`, with -0.231% (inactive); and `COCC(=O)N1C[C@@H]2[C@H](c3ccccc31)[C@@H](CO)N2C(=O)C1CC1`, with -1.61% (inactive); and `COC(=O)[C@]12C[C@H](CC(=O)NCc3ccccc3)C(=O)N(CCC3=CCCCC3)C1=C[C@H](C(C)(C)C)O[C@@H]2C`, with 15.6% (inactive).
Regarding `COc1ccccc1-c1cnc2c(c1)C(=O)N([C@H](C)CO)C[C@H](C)[C@@H](CN(C)C(=O)CC1CC1)O2`, the inhibition is -2.32% (inactive).
Next, `C[C@@H]1CN([C@H](C)CO)S(=O)(=O)c2ccc(-c3ccncc3)cc2O[C@H]1CN(C)S(=O)(=O)c1ccccc1F`: -3.02% (inactive); `COCC(=O)Nc1ccc2c(c1)[C@@H]1C[C@H](CC(=O)NCc3ccc(-c4ccccc4)cc3)O[C@H](CO)[C@@H]1O2`: -0.847% (inactive); `C[C@H]1CN([C@@H](C)CO)C(=O)Cc2cc(NS(=O)(=O)c3cccs3)ccc2O[C@@H]1CN(C)Cc1ccc(Oc2ccccc2)cc1`: 0.293% (inactive).
